PubChem BioAssay (Tox21)
Inconclusive results are not listed. Entries that show only a call come without a potency. Activity calls are given as the source filed them. The call rests on the fitted dose curve; in most records, active means well fitted cell-killing curve with a large enough effect in the repeat runs; inconclusive means weak or mixed curves, or effect the other way; inactive means no such curve, though single readings can be large or run the other way.

Test: qHTS assay to identify small molecule agonists of the farnesoid-X-receptor (FXR) signaling pathway - cell viability counter screen (AID 743218); further: nearly all actives have a fitted effect of over 45% in size
Conditions: FXR-bla HEK293T viability, CellTiter-Glo luminescence, 16 h; series mostly up to 62.6 µM
Method in brief: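 After 16 h at 37 C with test compounds, FXR-bla HEK 293T cells were given LiveBLAzer B/G substrate for 2 h at RT and then CellTiter-Glo; luminescence was taken after 30 min.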
Potency means the concentration at half of the fitted maximal effect.

Compound	Potency
c1ccccc1	inactive
CCN(CC)C(=O)C1CN2CCc3cc(OC)c(OC)cc3C2CC1OC(C)=O (centres undefined)	237 nM (active)
O=C(CN1CCN(Cc2ccc3c(c2)OCO3)CC1)N1c2ccccc2Sc2ccccc21	inactive
CC(=O)N(CC(O)CO)c1c(I)c(C(=O)NCC(O)CO)c(I)c(C(=O)NCC(O)CO)c1I (centres undefined)	inactive
CC(CC(=O)O)CC(C)(C)C (centres undefined)	inactive
c1ccc(CNc2ncnc3nc[nH]c23)cc1	inactive
CCC(CO)CO	inactive
CC(=O)OC(C)(C)Cc1ccccc1	inactive
C=CCOc1cc(Cl)ccc1C(=O)NCCN(CC)CC	inactive
Cc1nc2n(c(=O)c1CCN1CCC(C(=O)c3ccc(F)cc3)CC1)CCS2	inactive
CCOC(=O)CC#N	inactive
CC(=O)OCCCc1ccccc1	inactive
CC(C)C(=O)Nc1cccc(C(F)(F)F)c1	inactive
Cc1cccc(NC(=S)N(C)C)c1	inactive
CCC(C)(CCC(C)C)C(=O)[O-].CCC(C)(CCC(C)C)C(=O)[O-].[Zn+2] (centres undefined)	inactive
CC(C)COC(=O)/C=C/c1ccccc1	inactive
Nc1ccc(C(=O)OCC(O)CO)cc1 (centres undefined)	inactive

Compound	Potency
O=C(O)c1ccc(OCCN2CCCCC2)cc1	inactive
O=C(O)/C=C/c1ccccc1	inactive
CCCCCCCCCCCCCCCCCCN(C)C	inactive
C[Si]1(C)N[Si](C)(C)N[Si](C)(C)N1	inactive
Cc1ccc(C(=O)C(=O)O)cc1C	inactive
CNC(=O)C(c1ccccc1)c1ccccc1	inactive
CCCCC(CC)CNC(=O)CC(C)OC(=O)CCC(=O)O (centres undefined)	inactive
CC(=O)OC[C@H]1O[C@@H](OC(C)=O)[C@H](OC(C)=O)[C@@H]1OC(C)=O	inactive
N#CCCOCCOCCC#N	inactive
CC(C)CCC(=O)CCC(C)C	inactive
Nc1nc(=O)n([C@@H]2O[C@H](CO)[C@@H](O)[C@@H]2F)cc1I	inactive
CCOC(=O)C(=O)c1csc(NC=O)n1	inactive
CC(C)=CC(C)(C)C	inactive
CC(=O)N1CCN(c2ccc(O)cc2)CC1	inactive
COc1ccc(OC)c(NC(=O)CC(C)=O)c1	inactive
CO/N=C(/C(=O)N[C@@H]1C(=O)N2C(C(=O)O)=C(Cn3nnc(C)n3)CS[C@H]12)c1csc(N)n1	inactive
C/C=C(\C)C(=O)OCC/C=C\CC	inactive
